Results from the supplement of paper PMC13380429.

System: Vero E6 infected with SARS-CoV-2
Assay: inhibition of SARS-CoV-2 cytopathic effect; higher = more antiviral protection, active = above 15
Settings: 48 h

Measured: inhibition of SARS-CoV-2 cytopathic effect

O=C(O)c1cc(O)c2ccc(Cl)cc2n1 [7-chlorokynurenic-acid]
inactive: 1 nM 1.64% | 8.33 nM 1.28% | 100 nM 1.02% | 833.33 nM 1.24% | 10000 nM 1.89%

CC1=NN(c2ccccc2)C(=O)C1 [edaravone]
inactive: 1 nM 1.36% | 8.33 nM 0.66% | 100 nM -0.76% | 833.33 nM 0.1% | 10000 nM 3.57%

FC(F)(F)c1ccc(/C=C/c2nc(COc3ccc(CCCCn4ccnn4)cc3)co2)cc1 [mubritinib]
inactive: 1 nM 2.13% | 8.33 nM 1.62% | 100 nM 2.58% | 833.33 nM 3.2% | 10000 nM 1.47%

c1ccc2nc(C3=NCCN3)ccc2c1
inactive: 1 nM -1% | 8.33 nM 0.61% | 100 nM 2.25% | 833.33 nM 3.75% | 10000 nM 2.01%

O=C(NO)c1ccc2[nH]c(=O)c(CCCc3ccccc3)nc2c1
inactive: 1 nM 1.82% | 8.33 nM 3.66% | 100 nM 0.97% | 833.33 nM 1.93% | 10000 nM -2.66%

CCC(C)CCCC(=O)N[C@@H](CCN)C(=O)N[C@H](C(=O)N[C@@H](CCN)C(=O)N[C@H]1CCNC(=O)[C@H]([C@@H](C)O)NC(=O)[C@H](CCN)NC(=O)[C@H](CCN)NC(=O)[C@H](CC(C)C)NC(=O)[C@@H](CC(C)C)NC(=O)[C@H](CCN)NC1=O)[C@@H](C)O (stereo not given in full) [colistin]
inactive: 1 nM 0.955% | 8.33 nM -0.06% | 100 nM 3.56% | 833.33 nM 0.76% | 10000 nM -2.41%

CC(=O)O[C@H]1C(=O)[C@@]2(C)[C@H]([C@H](OC(=O)c3ccccc3)[C@]3(O)C[C@H](OC(=O)[C@H](O)[C@@H](NC(=O)c4ccccc4)c4ccccc4)C(C)=C1C3(C)C)[C@]1(OC(C)=O)CO[C@@H]1C[C@@H]2O [paclitaxel]
inactive: 1 nM -2.42% | 8.33 nM -0.27% | 100 nM -2.39% | 833.33 nM -4.55% | 10000 nM -2.64%

O=c1c(-c2ccc(O)cc2)coc2c([C@@H]3O[C@H](CO)[C@@H](O)[C@H](O)[C@H]3O)c(O)ccc12 [kakonein]
inactive: 1 nM -2.72% | 8.33 nM -3.42% | 100 nM -3.81% | 833.33 nM -5.79% | 10000 nM -6.74%

FC(F)(F)c1ccccc1-c1cc(C(F)(F)F)c2[nH]c(C3=NOC4(CCCCC4)C3)nc2c1
inactive: 1 nM -0.82% | 8.33 nM 0.77% | 100 nM -0.98% | 833.33 nM -2.13% | 10000 nM -3.97%

COc1ccc(-c2c(C)c(C(=O)NN3CCCCC3)nn2-c2ccc(Cl)cc2Cl)cc1
inactive: 1 nM -1.3% | 8.33 nM -1.23% | 100 nM -5.55% | 833.33 nM -3.38% | 10000 nM -1.1%

COc1nccnc1NS(=O)(=O)c1ccc(N)cc1 [sulfametopyrazine]
inactive: 1 nM -1.43% | 8.33 nM 0.06% | 100 nM -1.36% | 833.33 nM -2.74% | 10000 nM -0.68%

O=C(O)c1cc2occc2[nH]1
inactive: 1 nM -2.55% | 8.33 nM -2.94% | 100 nM -2.08% | 833.33 nM -2.97% | 10000 nM -2.87%

CNCc1cc(-c2ccccc2F)n(S(=O)(=O)c2cccnc2)c1 [vonoprazan]
inactive: 1 nM -3.91% | 8.33 nM -1.43% | 100 nM -1.96% | 833.33 nM -1.21% | 10000 nM -4.64%

CCC(=O)NC[C@@H]1C[C@H]1c1cccc2c1CCO2 [tasimelteon]
inactive: 1 nM -0.84% | 8.33 nM 1.68% | 100 nM -0.1% | 833.33 nM 0.64% | 10000 nM -1.54%

CC(C)(S)C(=O)N[C@@H](CS)C(=O)O [bucillamine]
inactive: 1 nM 0.66% | 8.33 nM 4.25% | 100 nM 5.04% | 833.33 nM 3.9% | 10000 nM -4%

CC1(C)Cc2c(-c3ccccc3)c(-c3ccc(Cl)cc3)c(CC(=O)O)n2C1 [licofelone]
inactive: 1 nM -2.87% | 8.33 nM 2.92% | 100 nM 4.49% | 833.33 nM 3.45% | 10000 nM 2.49%

COC(=O)[C@@H]1[C@H]2C[C@H]3c4[nH]c5ccccc5c4CCN3C[C@@H]2CC[C@@H]1O [yohimbine]
inactive: 1 nM 0.18% | 8.33 nM 2.4% | 100 nM 1.41% | 833.33 nM -1.6% | 10000 nM -0.14%

C[C@@H](N[C@H]1CCCC[C@@H]1NC(=O)c1ccc(Cl)cc1)c1cccc2ccccc12 [Calhex-231]
inactive: 1 nM -0.12% | 8.33 nM -0.88% | 100 nM 1.31% | 833.33 nM 5.65% | 10000 nM -1.86%

CC1(C)CN(C(=O)c2ccc(-c3cccc4nc(NC(=O)C5CC5)nn34)cc2)C1 [solcitinib]
inactive: 1 nM 0.35% | 8.33 nM 1.82% | 100 nM 2.28% | 833.33 nM 4.05% | 10000 nM 4.4%

C[C@@H]1c2ccccc2CN1CC1=NCCN1 (racemic)
inactive: 1 nM -1.04% | 8.33 nM -0.79% | 100 nM -0.96% | 833.33 nM 1.02% | 10000 nM -0.71%

NS(=O)(=O)c1ccc(NC(=O)Nc2ccc(F)cc2)cc1
inactive: 1 nM 1% | 8.33 nM -1.24% | 100 nM 0.78% | 833.33 nM -1.65% | 10000 nM -0.78%

N[C@@H]1CN(c2c(F)cc3c(=O)c(C(=O)O)cn([C@@H]4C[C@@H]4F)c3c2Cl)CC12CC2 [sitafloxacin]
inactive: 1 nM -0.69% | 8.33 nM -3.2% | 100 nM -0.99% | 833.33 nM -1.2% | 10000 nM 5.19%

CCC1(C2=NCCN2)Cc2ccccc2O1 (stereo not given) [efaroxan]
inactive: 1 nM -0.76% | 8.33 nM -1.17% | 100 nM -0.66% | 833.33 nM -2.93% | 10000 nM -3.79%

CCc1c(C(=O)C(N)=O)c2c(OCC(=O)O)cccc2n1Cc1ccccc1 [varespladib]
inactive: 1 nM 2.9% | 8.33 nM -0.54% | 100 nM 1.35% | 833.33 nM 1.32% | 10000 nM 0.87%

N#Cc1cccc(C(=O)Nc2cc(-c3ccccc3)nn2-c2ccccc2)c1
inactive: 1 nM 1.77% | 8.33 nM 4.71% | 100 nM 3.47% | 833.33 nM 3.43% | 10000 nM 1.98%

FC(F)(F)c1ccc(N2CCNCC2)nc1Cl
inactive: 1 nM 1.34% | 8.33 nM -0.28% | 100 nM 0.72% | 833.33 nM 1.94% | 10000 nM -3.98%

CCCc1nc(C(C)(C)O)c(C(=O)OCc2oc(=O)oc2C)n1Cc1ccc(-c2ccccc2-c2nnn[nH]2)cc1 [olmesartan-medoxomil]
inactive: 1 nM -1.27% | 8.33 nM 0.1% | 100 nM -1.32% | 833.33 nM 1.87% | 10000 nM 0.55%

Nc1ccc(O)c(C(=O)O)c1 [mesalazine]
inactive: 1 nM 1.06% | 8.33 nM -2.08% | 100 nM 1.03% | 833.33 nM -1.05% | 10000 nM -2.08%

COC(=O)[C@H](NC(=O)c1cc(-c2ccccc2)nc2ccccc12)c1ccccc1
inactive: 1 nM 2.67% | 8.33 nM 2.5% | 100 nM 0.38% | 833.33 nM 0.39% | 10000 nM 1.12%

CC(C)(C)[C@H]1CC[C@H](CC2=C(O)C(=O)c3ccccc3C2=O)CC1 [buparvaquone]
inactive: 1 nM 1.01% | 8.33 nM 3.57% | 100 nM 2.36% | 833.33 nM 0.32% | 10000 nM -5.12%

C[N+]1(C)CCC(=C(c2ccccc2)c2ccccc2)CC1 [diphemanil]
inactive: 1 nM -0.26% | 8.33 nM -0.4% | 100 nM -0.53% | 833.33 nM 2.17% | 10000 nM 2.09%

COc1cc2ncnc(Nc3cccc(Cl)c3F)c2cc1OC(=O)N1CCN(C)C[C@H]1C
inactive: 1 nM 1.89% | 8.33 nM 2.48% | 100 nM -1.03% | 833.33 nM -2.96% | 10000 nM -9.49%

NCCc1c[nH]c2ccc(C(N)=O)cc12 [5-carboxamidotryptamine]
active: 833.33 nM 15.1%
inactive: 1 nM 2.2% | 8.33 nM 0.54% | 100 nM 3.52% | 10000 nM 1.89%

CC(C)C[C@H](NC(=O)[C@H](CCc1ccccc1)NC(=O)CN1CCOCC1)C(=O)N[C@@H](Cc1ccccc1)C(=O)N[C@@H](CC(C)C)C(=O)[C@@]1(C)CO1 [carfilzomib]
active: 833.33 nM 34.9%
inactive: 1 nM -1.68% | 8.33 nM -2.43% | 100 nM 11.4% | 10000 nM 10.2%

Cc1cc2c(cc1C(F)(F)F)N(C(=O)Nc1ccc(Oc3cccnc3C)nc1)CC2
inactive: 1 nM 0.45% | 8.33 nM 0.15% | 100 nM -0.25% | 833.33 nM 0.74% | 10000 nM -2.31%

COc1ccc(-c2ccc3ncc4c(c3c2)n(-c2ccc(N3CCNCC3)c(C(F)(F)F)c2)c(=O)n4C)cn1
inactive: 1 nM 0.99% | 8.33 nM 2.5% | 100 nM -0.69% | 833.33 nM -8.37% | 10000 nM -23.9%

NCC(=O)Nc1ccc(-n2nc(C(F)(F)F)cc2-c2ccc3c(ccc4ccccc43)c2)cc1
inactive: 1 nM -0.05% | 8.33 nM 2.22% | 100 nM 2.09% | 833.33 nM -1.2% | 10000 nM -3.56%

Nc1ncnc2c1ncn2C1CCCO1 (stereo not given)
inactive: 1 nM 2.17% | 8.33 nM 3.9% | 100 nM -1% | 833.33 nM 2.95% | 10000 nM -0.8%

Cc1sc2c(c1C)C(c1ccc(Cl)cc1)=N[C@@H](CC(N)=O)c1nnc(C)n1-2
inactive: 1 nM -0.7% | 8.33 nM -0.88% | 100 nM 0.16% | 833.33 nM -4.22% | 10000 nM -9.8%

COc1cccc(CCc2ccccc2OCC[C@@H]2C[C@@H](O)CN2C)c1
inactive: 1 nM 2.39% | 8.33 nM 4.9% | 100 nM 14.7% | 833.33 nM -9.02% | 10000 nM -0.59%
